Source: PubChem (The Scripps Research Institute Molecular Screening Center)
Hits are enriched below; roughly 2.9% of the tested compounds scored in any of these assays.
PLC-gamma1 inh – PLC-gamma1 (human) inhibition, primary screen; P19174; 370,000 compounds, 0.84% hits; purified PLC-gamma1, fluorogenic substrate, fluorescence; inhibition, % at 12.2 µM; in the data active = inhibition above about 9.5%
ADAM10 inh – inhibits human ADAM10. O14672. recombinant ADAM10, EDANS/DABCYL FRET peptide cleavage, 3 h. inhibition, % at 7 µM. 370,000 compounds, 0.62% hits. AID 720582;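 active = inhibition above a per-campaign cutoff equal to the mean of compounds falling between control-based bounds plus 3 SD, cut at about 20% in these data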;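 also: 0% = DMSO wells while the 100% control is not disclosed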
ADAM17 inh – inhibits human ADAM17; 370,000 compounds, 0.83% hits; recombinant ADAM17, EDANS/DABCYL FRET peptide cleavage; P78536; inhibition, % at 6.95 µM;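 active = inhibition above the mean of compounds lying between control limits plus 3 SD, set per campaign, cut at about 8.5% in these data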;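 also: 0% = DMSO-only wells as the low control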
Target sequence (P78536 215-824 limits assumed): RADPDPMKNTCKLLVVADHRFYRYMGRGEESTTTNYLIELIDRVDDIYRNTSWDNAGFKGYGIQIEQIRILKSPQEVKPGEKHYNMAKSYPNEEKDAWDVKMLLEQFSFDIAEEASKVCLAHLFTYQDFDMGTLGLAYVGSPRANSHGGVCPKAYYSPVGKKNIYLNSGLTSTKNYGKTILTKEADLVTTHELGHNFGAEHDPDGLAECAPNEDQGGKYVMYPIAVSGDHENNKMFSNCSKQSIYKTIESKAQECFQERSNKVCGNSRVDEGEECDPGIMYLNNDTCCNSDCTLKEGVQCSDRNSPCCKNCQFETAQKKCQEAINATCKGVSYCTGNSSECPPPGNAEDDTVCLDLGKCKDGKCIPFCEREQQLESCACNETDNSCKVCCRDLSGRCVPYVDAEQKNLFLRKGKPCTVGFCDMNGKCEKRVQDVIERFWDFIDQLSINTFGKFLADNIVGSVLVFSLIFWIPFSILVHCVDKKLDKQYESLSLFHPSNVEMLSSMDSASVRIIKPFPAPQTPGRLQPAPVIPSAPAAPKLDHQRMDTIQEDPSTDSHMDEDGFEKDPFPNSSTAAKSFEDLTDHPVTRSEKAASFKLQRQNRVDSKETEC
PLCb3 inh – inhibitors of human phospholipase C beta3 | Purified PLC-beta3, fluorogenic substrate, fluorescence | AID 720704 | 370,000 compounds, 0.18% hits | Q01970 | inhibition, % at 12.2 µM; in the data active = inhibition above about 11%;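 also: 0% = median of compound wells on plate and 100% = full blocker control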
proKLK7 act – activators of human kallikrein-7 zymogen; P49862; purified proKLK7, EDANS-DABCYL substrate fluorescence; 100% is mature enzyme control, 0% vehicle; activation, % at 7 µM; 370,000 compounds, 0.9% hits; AID 652039;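 active = activation above the mean of all tested compounds plus 3 SD, computed per campaign excluding outliers beyond control limits, cut at about 13% in these data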
proKLK7 act conf – confirmation of human kallikrein-7 zymogen activators. shares compounds with proKLK7 act. purified proKLK7, EDANS-DABCYL substrate fluorescence; scaled: vehicle 0, mature enzyme 100. activation, % at 7 µM. 3,200 compounds, 68% hits. AID 686949;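 active = activation, as change over the incubation, above the mean of all tested compounds plus 3 SD, cut at about 13% in these data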
EDANS interfere – optically interferes with EDANS-DABCYL signal, flagging KLK7 hits | shares compounds with proKLK7 act | EDANS-DABCYL substrate fluorescence interference, no enzyme, 4 h; solvent 0%, active enzyme control 100% | activation, % at 7 µM | 3,200 compounds, 80% hits;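 active = activation above the all-compound mean plus 3 SD, ignoring values outside control-based bounds, cut at about 4.8% in these data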;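 also: value is the 4 h activation minus the activation read at time zero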
K7 EDANS ctr – counter-screen for kallikrein-7 activators: EDANS-DABCYL interference, dose response. shares compounds with proKLK7 act. EDANS-DABCYL peptide fluorescence interference, no enzyme. EC50, µM. 250 compounds, 20% hits. AID 720493;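 active = compounds that raise the fluorescence signal in this interference counterscreen, with EC50 at or below 10 µM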;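 also: intact quenched peptide substrate alone read at 355 nm excitation and 520 nm emission; signal is fluorescence gain from T0 to T4 after four hours at room temperature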
Active calls of the source: *; i = inactive; / = no result shown; ! = not active in a repeat.

SMILES	PLC-gamma1 inh	ADAM10 inh	ADAM17 inh	PLCb3 inh	proKLK7 act	proKLK7 act conf	EDANS interfere	others
Cc1ccc2oc(-c3ccco3)cc(=O)c2c1	-50	i	-274	-83	12	/	/
CCn1c(SCC(=O)N/N=C/c2cccc(Oc3ccccc3)c2)nnc1-c1ccccc1	1	5	-2	-3	1	/	/
O=S(=O)(c1ccccc1)n1c(CN2CCOCC2)nc2ccccc21	0	-3	0	3	0	/	/
COC(=O)C1CCN(C(=O)c2cc(-c3ccco3)nc3ccccc23)CC1	i	i	-443	i	48*	36*	27*	K7 EDANS ctr=>70
Cc1c(CCC(=O)O)c(=O)oc2cc3occ(C(C)(C)C)c3cc12	-83	-168	-65	-118	7	/	/
COC(=O)[C@]12C[C@H](CC(=O)N3CCN(C(=O)C4CC4)CC3)C(=O)N(Cc3ccccc3)C1=C[C@H](C(C)C)O[C@@H]2C1CC1	0	-7	1	1	0	/	/
CCOC(=O)C1(C)CCN1C(=O)c1ccc(OC)c(OC)c1 (stereo not drawn)	2	-13	-5	-2	0	/	/
O=C(CN1CCN(C2CCCCC2)CC1)c1ccc2cc[nH]c2c1	-276	-259	-67	-329	22*	20*	20*
O=C(O)C1C=CCC(C(=O)O)C1 (stereo not drawn)	1	-7	2	0	0	/	/
Cc1nc(-c2coc3c(CN(C)C)c(O)ccc3c2=O)cs1	i	i	-259	i	19*	42*	42*
COc1ccc(-c2ccc3c(n2)CCCN3S(=O)(=O)c2c(C)noc2C)cc1	-47	-52	-12	-62	1	/	/
CCOC(=O)c1cc2ccc3ccccc3c2oc1=O	i	i	i	i	53*	74*	76*
COc1ccc(-c2cc(C(=O)NC3CC3)c3ccccc3n2)cc1	i	-445	-133	i	42*	25*	15*	K7 EDANS ctr=>70
Cc1ccc(-c2cc(C(=O)OCC(=O)N(C)C3CCS(=O)(=O)C3)c3ccccc3n2)o1 (stereo not drawn)	-494	-214	-54	i	135*	14*	11*	K7 EDANS ctr=7*
CCN1CCSc2ccc(C(=O)NCc3ccccc3F)cc21	i	i	i	i	31*	50*	-26	K7 EDANS ctr=>70
CC(=O)c1ccc(-c2ccc(C(=O)NC3CC(C)(C)NC(C)(C)C3)o2)cc1	-387	i	i	-383	34*	18*	24*
Cn1c(-c2ccc(C=O)s2)nc2ccccc21	i	i	-466	i	48*	52*	56*
COCCn1cnc2c1c(=O)n(CC(=O)NCC(F)(F)F)c(=O)n2Cc1ccccc1	-2	-4	-5	-3	0	/	/
COc1ccccc1CC(=O)Nc1ccc(NC(=O)c2cccs2)cc1	0	1	0	-4	52*	73*	59*	K7 EDANS ctr=8.2*
Cc1ccc2c(CN3CCN(CCO)CC3)cc(=O)oc2c1C	-2	-6	-4	-2	0	/	/
COc1ccc(OC)c(N=c2oc3cc(O)ccc3cc2C(N)=O)c1	-290	i	-414	-355	14*	12	15*
CC(=O)Nc1ccc(NC(=O)/C=C/c2ccc3c(c2)OCO3)cc1	4	2	0	0	19*	10	22*
Cc1[nH]nc2c1C(c1ccc(OC(=O)c3ccco3)cc1)C(C#N)=C(N)O2 (stereo not drawn)	6	8	4	3	310*	1	-2
CS(=O)(=O)c1ccc(-c2sc3cc4c(cc3c2C(=O)NN2CCOCC2)OCO4)cc1	i	i	-344	i	43*	35*	28*	K7 EDANS ctr=>70
CCOCCCn1c(=NC(=O)c2cccnc2)c(C(=O)OCC)cc2c(=O)n3ccccc3nc21	i	i	i	i	29*	3	4.5*!
SMILES	PLC-gamma1 inh	ADAM10 inh	ADAM17 inh	PLCb3 inh	proKLK7 act	proKLK7 act conf	EDANS interfere	others
COC(=O)[C@]12C[C@H](CC(=O)NCc3ccccc3)C(=O)N(CCc3ccc(OC)c(OC)c3)C1=C[C@H](COCc1ccccc1)O[C@@H]2C	-3	-1	-2	-3	1	/	/
O=C(/C=C/c1ccc2c(c1)OCO2)Nc1nncs1	-76	-142	-33	-115	13*	-22	-196
CN(Cc1ccccc1F)Cc1cc(=O)oc2cc(O)c(Cl)cc12	i	i	i	i	60*	68*	61*
CCC(=O)N(c1nnc(SCC(=O)Nc2sccc2C(N)=O)s1)C1CC1	4	-22	0	-10	0	/	/
CCC(C)[C@H](N)c1cn([C@@H](CCCCN)C(=O)N2CCNCC2)nn1 (stereo partly drawn)	1	5	-5	-1	0	/	/
COC(=O)[C@]12C[C@H](CC(=O)N3CCN(C(=O)C4CC4)CC3)C(=O)N(CCC3=CCCCC3)C1=C[C@H](C(C)(C)C)O[C@@H]2C	1	8	2	5	0	/	/
CCCC1CCC2(CCC(=O)N2CCOC)CC1 (stereo not drawn)	1	-1	-1	0	0	/	/
Nc1ccc(-n2nc3ccccc3n2)cc1	i	-154	-45	i	0	/	/
O=C(N[C@@H](Cc1cccnc1)C(=O)N1CCC[C@H]1C(=O)NCc1ccccc1)c1ccc(Cl)cc1Cl	3	-4	0	2	0	/	/
COc1ccccc1-c1c(C)oc2cc(OC(=O)c3ccco3)ccc2c1=O	i	i	-320	i	268*	376*	359*
CCCN1CCN(CCCNC(=O)c2cc3c(s2)-c2ccccc2OC3)CC1	i	i	i	i	38*	71*	76*
CN1CCN(c2ccc(-c3cccc4nccn34)cn2)CC1	i	i	i	i	50*	22*	19*
Nc1c(Cl)cc(Cl)cc1C(=O)OCC(=O)N1CCCC1	-428	i	i	i	13*	18*	15*	K7 EDANS ctr=>70
Cc1ccc(N2CC(C(=O)Oc3cccc(N4C(=O)CCC4=O)c3)CC2=O)cc1 (stereo not drawn)	0	-6	-1	5	0	/	/
O=C(c1ccccc1)C1(c2ccccc2)OC1c1ccccc1 (stereo not drawn)	2	-1	-1	-7	0	/	/
CC(C)(C)c1ccc(C(=O)Nc2cccc(-n3cnnn3)c2)cc1	3	2	6	3	0	/	/
CC1CCCN(CCCNS(=O)(=O)c2cc3c(cc2Br)CCN3C(=O)C2CC2)C1 (stereo not drawn)	-2	-7	5	2	0	/	/
O=c1c2cc([N+](=O)[O-])ccc2nc2n1CCCC2	-5	4	-2	-13	0	/	/
Cc1cc(Nc2cccc(F)c2)cc(=O)n1-c1cccc(F)c1	-5	-5	-3	2	0	/	/
CCOc1c2ccc(C(=O)NCc3ccc4c(c3)OCO4)cc2nn1CCOC	-319	i	-210	i	13*	-14	-19
